Assay results from PubChem BioAssay (Tox21).
Unmarked numbers belong to inactive results. Records with an inconclusive call do not appear. Where a call stands in place of a potency, no number is given. Active and inactive are the calls of the source. Unless noted, calls follow the shape of the dose curve; as a rule, active = well fitted curve in the direction sought with a large enough effect in the repeat runs; inconclusive = weak or mixed curves; inactive = no such curve, though single readings can be large; an effect the other way counts as inactive or inconclusive.

Assays:
[1] = qHTS assay to identify small molecule antagonists of the retinoid acid receptor (RAR) signaling pathway - cell viability counter screen (AID 1159551); also: nearly all actives have a fitted effect of over 35% in size
In short: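 In this counter screen, the RARE-luciferase line C3RL4 was exposed for 6 h at 37 C and 5% CO2 to compounds with retinol at 1 uM final. Cellular ATP, read by luminescence, served as the viability measure.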

[2] = qHTS assay to identify small molecule antagonists of the retinoic acid receptor (RAR) signaling pathway (AID 1159552; also: nearly all actives have a fitted effect of over 50% in size)
In short: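 Retinol signaling pathway inhibitors screened in C3RL4 RARE-luciferase reporter cells seeded overnight at 37 C, then compounds added with 1 uM (final) retinol as pathway substrate. After 6 hr at 37 C, luciferase luminescence read after 30 min at room temperature.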

[3] = qHTS assay to identify small molecule agonists of the retinoic acid receptor (RAR) signaling pathway (AID 1159553); also: potency is read from the fitted curve at half-maximal effect
In short: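 In this cell-based screen, 1,000 C3RL4 cells per well were cultured overnight, dosed with test chemicals in DMSO for 6 hr, and assessed for RARE luciferase luminescence.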

[4] = qHTS assay to identify small molecule antagonists of the estrogen related receptor (ERR) signaling pathway from Tox21 library - cell viability counter screen (AID 1224834); also: nearly all actives have a fitted effect of over 30% in size
In short: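 Counter screen run in ERR cells (2,000 cells/well): cells pre-incubated 6 h, then treated with compounds for 17.5 h at 37 C. Fluorescence was read 30 min after CellTiter-Fluor addition.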

[5] = target: Luciferin 4-monooxygenase (Photinus pyralis) (UniProt P08659); assay: qHTS assay to identify small molecule inhibitors of firefly luciferase (AID 1224835); also: nearly all actives have a fitted effect of over 25% in size
Luciferin 4-monooxygenase (Photinus pyralis), sequence (P08659 whole entry, looked up): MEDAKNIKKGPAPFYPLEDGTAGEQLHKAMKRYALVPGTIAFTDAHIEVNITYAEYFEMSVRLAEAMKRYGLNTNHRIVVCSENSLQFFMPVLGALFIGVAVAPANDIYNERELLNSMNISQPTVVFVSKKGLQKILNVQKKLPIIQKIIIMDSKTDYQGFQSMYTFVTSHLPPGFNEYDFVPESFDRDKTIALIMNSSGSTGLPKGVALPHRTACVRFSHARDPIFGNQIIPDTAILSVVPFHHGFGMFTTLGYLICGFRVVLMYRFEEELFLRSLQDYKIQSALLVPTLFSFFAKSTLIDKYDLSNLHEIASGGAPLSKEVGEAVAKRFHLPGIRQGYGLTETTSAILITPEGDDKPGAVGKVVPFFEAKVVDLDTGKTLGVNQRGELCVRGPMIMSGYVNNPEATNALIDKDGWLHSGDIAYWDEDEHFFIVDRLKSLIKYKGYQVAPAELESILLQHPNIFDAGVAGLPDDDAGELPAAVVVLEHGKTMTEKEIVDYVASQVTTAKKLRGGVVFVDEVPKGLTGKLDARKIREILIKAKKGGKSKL
In short: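 Inhibition of purified Photinus luciferase is measured by luminescence. Substrate levels (D-luciferin, ATP) sit at their KM values. Each compound is tested in a concentration series.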

[6] = qHTS assay to identify small molecule agonists of the constitutive androstane receptor (CAR) signaling pathway - cell viability counter screen (AID 1224836); also: nearly all actives have a fitted effect of over 45% in size
In short: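 HepG2 cells stably carrying hCAR and a CYP2B6-2.2kb reporter; 15-concentration compounds plus PK11195 (final 0.75 uM), 23 hr at 37 C/5% CO2. Viability read by CellTiter-Fluor fluorescence.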

[7] = qHTS assay to identify small molecule antagonists of the constitutive androstane receptor (CAR) signaling pathway - cell viability counter screen (AID 1224837); also: nearly all actives have a fitted effect of over 45% in size
In short: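 CITCO at 50 nM final was added alongside compounds (15 concentrations) to double-stable hCAR/CYP2B6-2.2kb HepG2 cells. Following 23 hr at 37 C, cell viability was quantified by CellTiter-Fluor fluorescence intensity.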

[8] = qHTS assay to identify small molecule antagonists of the estrogen related receptor signaling pathway with the pleiotropic PPARgamma coactivator (PGC) from Tox21 10K library - cell viability counter screen (AID 1224840; active = well fitted cell-killing curve with a large enough effect in the repeat runs, not every such curve was filed as active; also: nearly all actives have a fitted effect of over 40% in size)
In short: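 Readout: fluorescence intensity from CellTiter-Fluor after 30 min at 37 C/5% CO2. Preceded by 17.5 h treatment of PGC/ERR cells with DMSO-dissolved compounds, added 6 h post-seeding.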

[9] = target: Thyrotropin receptor (Homo sapiens) (UniProt P16473); assay: qHTS assay to identify small molecule agonists of the thyroid stimulating hormone receptor (TSHR) signaling pathway (AID 1224843; calls by dose curve; also: nearly all actives have a fitted effect of over 45% in size; also: potency is read from the fitted curve at half-maximal effect)
Thyrotropin receptor (Homo sapiens), sequence (P16473 whole entry, looked up): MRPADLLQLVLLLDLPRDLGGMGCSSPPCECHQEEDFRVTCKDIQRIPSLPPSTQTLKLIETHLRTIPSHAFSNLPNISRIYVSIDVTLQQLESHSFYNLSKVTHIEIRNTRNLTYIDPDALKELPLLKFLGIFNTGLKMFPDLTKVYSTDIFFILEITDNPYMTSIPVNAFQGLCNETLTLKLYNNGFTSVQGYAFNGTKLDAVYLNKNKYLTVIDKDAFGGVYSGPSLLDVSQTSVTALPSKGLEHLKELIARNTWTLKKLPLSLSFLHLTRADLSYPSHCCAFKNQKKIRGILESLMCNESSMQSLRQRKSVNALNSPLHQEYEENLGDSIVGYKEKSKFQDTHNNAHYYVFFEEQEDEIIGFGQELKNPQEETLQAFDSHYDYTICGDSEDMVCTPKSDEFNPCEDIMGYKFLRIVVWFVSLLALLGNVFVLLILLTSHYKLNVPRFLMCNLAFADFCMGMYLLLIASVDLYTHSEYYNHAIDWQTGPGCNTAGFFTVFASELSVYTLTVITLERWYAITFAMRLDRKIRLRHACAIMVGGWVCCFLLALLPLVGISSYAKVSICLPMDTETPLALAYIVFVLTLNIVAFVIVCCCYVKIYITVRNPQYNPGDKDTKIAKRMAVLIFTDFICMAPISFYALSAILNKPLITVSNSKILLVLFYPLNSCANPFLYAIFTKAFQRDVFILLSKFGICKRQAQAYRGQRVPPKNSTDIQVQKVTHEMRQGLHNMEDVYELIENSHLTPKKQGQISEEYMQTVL
In short: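 Agonist activity read as cAMP rise via d2/cryptate HTRF competition, 1 h room-temperature detection, in HEK293 cells expressing TSHR. Fifteen-point titrations, each run in triplicate, with a 30 min room-temperature incubation beforehand.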

[10] = qHTS assay to identify small molecule agonists of the hypoxia (HIF-1) signaling pathway - cell viability counter screen (AID 1224844; calls by dose curve; also: nearly all actives have a fitted effect of over 50% in size)
In short: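 In this counter screen, HRE-bla ME-180 cell viability after 17 hrs of compound exposure at 37C was read by CellTiter-Glo luminescence, multiplexed with the beta-lactamase reporter measurement.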

[11] = qHTS assay to identify small molecule agonists of H2AX (AID 1224845; active = well fitted activation curve with a large enough effect in the signal ratio in the repeat runs, not every such curve was filed as active; the % refers to the signal ratio)
In short: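 Phospho-H2AX Ser139 measured by HTRF (ex 320 nm; em 665 and 620 nm) after 24 hr antibody incubation. Compounds, 15 concentrations, 0.76% DMSO, were applied to CHO-K1 cells for 3hr at 37C before lysis.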

[12] = qHTS assay to identify small molecule agonists of H2AX - cell viability counter screen (AID 1224847; calls by dose curve;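 also: wild-type CHO-K1 cells; top concentration of the series differs between compounds; nearly all actives have a fitted effect of over 30% in size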)
In short: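 CHO-K1 cells plated overnight at 37C, then exposed 3 h at 37C to compounds at 15 concentrations (0.76% DMSO final). Viability by CellTiter-Glo luminescence after 30 min at room temperature.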

[13] = qHTS RealTime-Glo MT Cell Viability Assay in HepG2 cells - 24 hour (AID 1224867); also: nearly all actives have a fitted effect of over 50% in size
In short: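 Real-time, nonlytic viability: 600 HepG2 cells/well mixed with NanoLuc enzyme plus prosubstrate; 5 h settle, compound (DMSO) added by pintool; luminescence monitored over 40 h at 37 C.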

[14] = target: Nuclear receptor subfamily 1 group I member 3 (Homo sapiens) (UniProt Q14994); assay: qHTS assay to identify small molecule antagonists of the constitutive androstane receptor (CAR) signaling pathway (AID 1224838); also: nearly all actives have a fitted effect of over 40% in size
Nuclear receptor subfamily 1 group I member 3 (Homo sapiens), sequence (Q14994 whole entry, looked up): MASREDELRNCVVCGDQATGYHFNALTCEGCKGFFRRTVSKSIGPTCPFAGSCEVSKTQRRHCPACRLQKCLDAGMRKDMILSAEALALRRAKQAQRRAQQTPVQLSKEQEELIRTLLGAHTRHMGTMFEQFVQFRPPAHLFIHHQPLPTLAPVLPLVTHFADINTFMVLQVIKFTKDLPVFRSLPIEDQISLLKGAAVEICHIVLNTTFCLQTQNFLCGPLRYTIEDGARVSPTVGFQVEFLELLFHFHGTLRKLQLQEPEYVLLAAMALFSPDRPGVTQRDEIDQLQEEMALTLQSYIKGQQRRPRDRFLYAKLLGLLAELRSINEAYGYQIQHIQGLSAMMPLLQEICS
In short: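 Inhibition of CITCO-driven (50 nM final) CYP2B6 reporter expression is measured in HepG2 cells stably carrying hCAR. Fifteen compound concentrations are applied for 24 h at 37 C, followed by luciferase luminescence.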

[15] = target: Nuclear receptor subfamily 1 group I member 3 (Homo sapiens) (UniProt Q14994); assay: qHTS assay to identify small molecule agonists of the constitutive androstane receptor (CAR) signaling pathway (AID 1224839); also: nearly all actives have a fitted effect of over 15% in size
In short: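 HepG2 cells stably co-transfected with hCAR and a CYP2B6-2.2kb luciferase reporter; compounds at 15 concentrations with 0.75 uM PK11195 present. After 24 hr at 37 C, luciferase read by ONE-Glo luminescence.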

[16] = qHTS assay to identify small molecule agonists of the hypoxia (HIF-1) signaling pathway (AID 1224846; active = well fitted activation curve with a large enough effect in the signal ratio in the repeat runs, not every such curve was filed as active; the % refers to the signal ratio)
In short: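 ME-180 HRE-bla reporter cells; compounds in DMSO, 17 h at 37C; read-out beta-lactamase via CCF4-AM FRET.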

[17] = qHTS assay to identify small molecule antagonists of the estrogen related receptor signaling pathway with the pleiotropic PPARgamma coactivator (PGC) from Tox21 10K library (AID 1224841; call rule not given here; also: actives are mostly falling curves and most rising ones were filed inactive; nearly all actives have a fitted effect of over 50% in size)
In short: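 One-Glo luminescence, measured after half an hour at room temperature, quantified reporter output of PGC/ERR cells. These had been plated at 2,000 per well, incubated 6 h, dosed with compounds in DMSO, then kept 18 h at 37 C.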

[18] = qHTS assay to identify small molecule agonists of the estrogen related receptor signaling pathway with the pleiotropic PPARgamma coactivator (PGC) from Tox21 10K library (AID 1224842); also: nearly all actives have a fitted effect of over 15% in size
In short: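 Luminescence from One-Glo (30 min, room temperature) measured after PGC/ERR cells had 18 h at 37 C with pinned compound (23 nL in DMSO). Cells had been seeded at 2,000 per well and pre-incubated 6 h.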

[19] = qHTS assay to identify small molecule antagonists of the estrogen related receptor (ERR) signaling pathway from Tox21 library (AID 1224848); also: nearly all actives have a fitted effect of over 50% in size
In short: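 Luciferase luminescence (ONE-Glo, 30 min room temperature) was the read-out. Cells of the NTP-supplied ERR line, 2,000 per well, were given 6 h at 37 C before compound addition in DMSO and 18 h exposure at 37 C.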

[20] = qHTS assay to identify small molecule agonists of the estrogen related receptor (ERR) signaling pathway from Tox21 library (AID 1224849; calls by dose curve; also: nearly all actives have a fitted effect of over 15% in size); settings: ERR reporter cell line, ONE-Glo luciferase, 18 h; at 92.4 µM (top of the series) unless noted
In short: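 Luciferase activity in ERR pathway reporter cells served as the agonist readout; exposure lasted 18 h at 37 C, with ONE-Glo detection after 30 min at room temperature.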

## CNCCc1ccccn1
[1]
  outcome: inactive
[2]
  outcome: inactive
[3]
  Potency: inactive
[4]
  outcome: inactive
[5]
  Potency: inactive
[6]
  outcome: inactive
[7]
  outcome: inactive
[8]
  outcome: inactive
[9]
  Potency: inactive
[10]
  outcome: inactive
[11]
  outcome: inactive
[12]
  outcome: inactive
[13]
  outcome: inactive

## CCCC(=O)OC
[1]
  outcome: inactive
[2]
  outcome: inactive
[3]
  Potency: inactive
[4]
  outcome: inactive
[5]
  Potency: inactive
[6]
  outcome: inactive
[7]
  outcome: inactive
[8]
  outcome: inactive
[9]
  Potency: inactive
[10]
  outcome: inactive
[11]
  outcome: inactive
[13]
  outcome: inactive

## Cc1cc(O)c(Cl)cc1C
[1]
  outcome: inactive
[2]
  outcome: inactive
[3]
  Potency: inactive
[4]
  outcome: inactive
[5]
  Potency: inactive
[6]
  outcome: inactive
[14]
  outcome: inactive
[15]
  Potency: inactive
[8]
  outcome: inactive
[9]
  Potency: inactive
[10]
  outcome: inactive
[11]
  outcome: inactive
[16]
  outcome: inactive
[12]
  outcome: inactive
[13]
  outcome: inactive

## Cc1nnc(C(=O)NC(C)(C)c2nc(C(=O)NCc3ccc(F)cc3)c(O)c(=O)n2C)o1
[1]
  outcome: inactive
[2]
  outcome: inactive
[3]
  Potency: 33.5 µM (active)
[4]
  outcome: inactive
[5]
  Potency: inactive
[6]
  outcome: inactive
[8]
  outcome: inactive
[17]
  Potency: inactive
[18]
  Potency: inactive
[9]
  Potency: inactive
[10]
  outcome: inactive
[11]
  outcome: inactive
[16]
  outcome: inactive
[12]
  outcome: inactive
[19]
  outcome: inactive
[20]
  activity change, positive = activation: 9.04% [at 42.5 µM]
[13]
  outcome: inactive

## CC(=O)Nc1ccc(S(=O)(=O)Nc2cc(C)on2)cc1
[1]
  outcome: inactive
[2]
  outcome: inactive
[3]
  Potency: inactive
[4]
  outcome: inactive
[5]
  Potency: inactive
[6]
  outcome: inactive
[7]
  outcome: inactive
[8]
  outcome: inactive
[9]
  Potency: inactive
[10]
  outcome: inactive
[11]
  outcome: inactive
[12]
  outcome: inactive
[13]
  outcome: inactive

## CCO/C=C1\N=C(c2ccccc2)OC1=O
[1]
  outcome: inactive
[2]
  outcome: inactive
[3]
  Potency: inactive
[4]
  outcome: inactive
[5]
  Potency: inactive
[6]
  outcome: inactive
[7]
  outcome: inactive
[8]
  outcome: inactive
[9]
  Potency: inactive
[11]
  outcome: inactive
[16]
  outcome: inactive
[12]
  outcome: inactive
[13]
  outcome: inactive

## O=C1CC2(CCCC2)CC(=O)N1CCNCC1COc2ccccc2O1 (configuration not stated)
[1]
  outcome: inactive
[2]
  outcome: inactive
[3]
  Potency: inactive
[4]
  outcome: inactive
[5]
  Potency: inactive
[6]
  outcome: inactive
[7]
  outcome: inactive
[8]
  outcome: inactive
[9]
  Potency: inactive
[10]
  outcome: inactive
[11]
  outcome: inactive
[16]
  outcome: inactive
[12]
  outcome: inactive
[13]
  outcome: inactive

## CCCCc1ccc(Cl)cc1
[1]
  outcome: inactive
[2]
  outcome: inactive
[3]
  Potency: inactive
[4]
  outcome: inactive
[5]
  Potency: inactive
[6]
  outcome: inactive
[7]
  outcome: inactive
[8]
  outcome: inactive
[9]
  Potency: inactive
[10]
  outcome: inactive
[11]
  outcome: inactive
[16]
  outcome: inactive
[12]
  outcome: inactive
[13]
  outcome: inactive

## COC(=O)c1ccc(C(=O)O)cc1
[1]
  outcome: inactive
[2]
  outcome: inactive
[3]
  Potency: inactive
[4]
  outcome: inactive
[5]
  Potency: inactive
[6]
  outcome: inactive
[8]
  outcome: inactive
[9]
  Potency: inactive
[10]
  outcome: inactive
[11]
  outcome: inactive
[12]
  outcome: inactive
[13]
  outcome: inactive

## COc1cc(NS(=O)(=O)c2ccc(N)cc2)ncn1
[1]
  outcome: inactive
[2]
  outcome: inactive
[3]
  Potency: inactive
[4]
  outcome: inactive
[5]
  Potency: inactive
[6]
  outcome: inactive
[15]
  Potency: inactive
[8]
  outcome: inactive
[9]
  Potency: inactive
[10]
  outcome: inactive
[11]
  outcome: inactive
[12]
  outcome: inactive
[13]
  outcome: inactive

## Nc1ccc(C(=O)NCC(=O)O)cc1
[1]
  outcome: inactive
[2]
  outcome: inactive
[3]
  Potency: inactive
[4]
  outcome: inactive
[5]
  Potency: inactive
[6]
  outcome: inactive
[7]
  outcome: inactive
[8]
  outcome: inactive
[10]
  outcome: inactive
[11]
  outcome: inactive
[16]
  outcome: inactive
[12]
  outcome: inactive
[13]
  outcome: inactive

## CC(C)C(=O)Nc1cccc(C2CN3CCSC3=N2)c1 (configuration not stated)
[1]
  outcome: inactive
[2]
  outcome: inactive
[3]
  Potency: inactive
[4]
  outcome: inactive
[5]
  Potency: inactive
[6]
  outcome: inactive
[7]
  outcome: inactive
[8]
  outcome: inactive
[9]
  Potency: inactive
[10]
  outcome: inactive
[11]
  outcome: inactive
[16]
  outcome: inactive
[12]
  outcome: inactive
[13]
  outcome: inactive

## O=c1c(O)c(O)c1=O
[1]
  outcome: inactive
[2]
  outcome: inactive
[3]
  Potency: inactive
[4]
  outcome: inactive
[5]
  Potency: inactive
[6]
  outcome: inactive
[14]
  outcome: inactive
[15]
  Potency: inactive
[8]
  outcome: inactive
[9]
  Potency: 27.3 µM (active)
[10]
  outcome: inactive
[11]
  outcome: inactive
[12]
  outcome: inactive
[13]
  outcome: inactive
